Experimental data taken from PubChem BioAssay (NCI).
Where “and” joins values, the source holds several entries; their conditions need not be identical. Equal values may be shown once. Compounds without any hit were thinned out: in the full panel of roughly 83,000, 20% have a hit.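 Negative percent growth values reflect cell death: -40 means 40% of the cells present at the start died, and -100 means all died.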 Calls of active or inactive are those of the source. How the source made its calls: active means growth percent below 10; inactive means the rest.

Key:
Assay in all cases: NCI-60 one-dose screen, 48 h (100 = growth as untreated, 0 = no growth, -100 = all killed)
Conditions in all cases: 10 µM unless noted
SK-MEL-2 melanoma = test system: SK-MEL-2 melanoma
EKVX NSCLC = test system: EKVX NSCLC
SN12C renal = test system: SN12C renal
UO-31 renal = test system: UO-31 renal
TK-10 renal = test system: TK-10 renal
ACHN renal = test system: ACHN renal
CAKI-1 renal = test system: CAKI-1 renal
A498 renal = test system: A498 renal
CCRF-CEM leukemia = test system: CCRF-CEM leukemia
MOLT-4 leukemia = test system: MOLT-4 leukemia
RPMI-8226 leukemia = test system: RPMI-8226 leukemia
OVCAR-8 ovarian = test system: OVCAR-8 ovarian
OVCAR-5 ovarian = test system: OVCAR-5 ovarian
OVCAR-4 ovarian = test system: OVCAR-4 ovarian
SK-OV-3 ovarian = test system: SK-OV-3 ovarian
IGROV1 ovarian = test system: IGROV1 ovarian
OVCAR-3 ovarian = test system: OVCAR-3 ovarian
NCI/ADR-RES ovarian = test system: NCI/ADR-RES ovarian
SR leukemia = test system: SR leukemia
HS 578T breast = test system: HS 578T breast

| SMILES | growth (SK-MEL-2 melanoma) | growth (EKVX NSCLC) | growth (SN12C renal) | growth (UO-31 renal) | growth (TK-10 renal) | growth (ACHN renal) | growth (CAKI-1 renal) | growth (A498 renal) | growth (CCRF-CEM leukemia) | growth (MOLT-4 leukemia) | growth (RPMI-8226 leukemia) | growth (OVCAR-8 ovarian) | growth (OVCAR-5 ovarian) | growth (OVCAR-4 ovarian) | growth (SK-OV-3 ovarian) | growth (IGROV1 ovarian) | growth (OVCAR-3 ovarian) | growth (NCI/ADR-RES ovarian) | growth (SR leukemia) | growth (HS 578T breast) |
| --- | --- | --- | --- | --- | --- | --- | --- | --- | --- | --- | --- | --- | --- | --- | --- | --- | --- | --- | --- | --- |
| Cc1ccc2c(ccc3c[n+]4c5ccccc5ccc4n32)c1 | -19.8% (active) | 22.4% (inactive) | 5.27% (active) | 51% (inactive) | 58.6% (inactive) | 46.9% (inactive) | 67.8% (inactive) | 16% (inactive) | 19.2% (inactive) | 8.93% (active) | 31.7% (inactive) | 3.22% (active) | 47.6% (inactive) | -35.4% (active) | 0.442% (active) | 27% (inactive) | -43.2% (active) | 70.3% (inactive) | – | – |
| CCC(=O)Sc1ccccc1C(=O)Nc1ccc(Cl)cc1 | 133% (inactive) | 29.5% (inactive) | 49.5% (inactive) | 61.6% (inactive) | 69.4% (inactive) | 73.2% (inactive) | 31.9% (inactive) | 36.8% (inactive) | 27.1% (inactive) | 30.9% (inactive) | 35% (inactive) | – | 110% (inactive) | 44.5% (inactive) | – | 71.2% (inactive) | 39.9% (inactive) | 52.6% (inactive) | 26.3% (inactive) | 54.5% (inactive) |
| N#CSCC(=O)c1ccc(Cl)cc1 | 80.8% (inactive) | 82.6% (inactive) | 33.6% (inactive) | 28.3% (inactive) | 82.7% (inactive) | 52% (inactive) | 31.8% (inactive) | 83.7% (inactive) | 52.5% (inactive) | 65.4% (inactive) | 45.6% (inactive) | 63.7% (inactive) | 22.5% (inactive) | 63.5% (inactive) | 66.7% (inactive) | – | – | -16.4% (active) | – | 70.5% (inactive) |
| CC1=CC(O)C2CC1C2(C)C (centres undefined) | 92.8% (inactive) | 97.7% (inactive) and 104% (inactive) | 102% (inactive) and 108% (inactive) | 93.8% (inactive) and 73.6% (inactive) | 102% (inactive) and 98.1% (inactive) | 103% (inactive) and 118% (inactive) | 94.4% (inactive) and 85.8% (inactive) | 91% (inactive) and 92.7% (inactive) | 106% (inactive) and 105% (inactive) | 91.9% (inactive) and 93.3% (inactive) | 111% (inactive) and 107% (inactive) | – | 104% (inactive) and 110% (inactive) | 99.7% (inactive) and 108% (inactive) | – | 101% (inactive) and 99.3% (inactive) | 110% (inactive) and 113% (inactive) | 108% (inactive) and 109% (inactive) | 101% (inactive) and 97.3% (inactive) | 97.5% (inactive) and 106% (inactive) |
| Oc1c(Cl)cc(Cl)c2cccnc12 | 80% (inactive) and 60.3% (inactive) | 58.9% (inactive) and 51.5% (inactive) | 57.3% (inactive) | 42.8% (inactive) and 24.9% (inactive) | 53% (inactive) and 107% (inactive) | 42% (inactive) | 46.3% (inactive) and 51.3% (inactive) | 67.6% (inactive) and 66.6% (inactive) | 31% (inactive) and 36.4% (inactive) | 37.1% (inactive) and 35.7% (inactive) | 50.3% (inactive) and 50.1% (inactive) | – | 94.9% (inactive) | 50.1% (inactive) and 45.7% (inactive) | 86.5% (inactive) and 65.8% (inactive) | 52.9% (inactive) | – | 27.4% (inactive) and 29.3% (inactive) | 32.7% (inactive) and 31.9% (inactive) | 72.9% (inactive) and 52% (inactive) |
| C1=C(c2ccccc2)C(c2ccc(OCCN3CCCCC3)cc2)Oc2ccccc21 (centres undefined) | 77.3% (inactive) | 69.1% (inactive) | 55.3% (inactive) | 56.7% (inactive) | 74.9% (inactive) | 71.5% (inactive) | 30% (inactive) | 94% (inactive) | 37.5% (inactive) | 47.1% (inactive) | 15.5% (inactive) | – | – | – | 74% (inactive) | 44.2% (inactive) | – | 68.4% (inactive) | -0.379% (active) | – |
| COc1ccccc1OC(=O)Oc1ccccc1OC | 115% (inactive) and 91.6% (inactive) | 118% (inactive) and 97% (inactive) | 105% (inactive) and 95.8% (inactive) | 78.2% (inactive) and 93.9% (inactive) | 104% (inactive) and 98% (inactive) | 108% (inactive) and 104% (inactive) | 97.9% (inactive) | 108% (inactive) and 103% (inactive) | 101% (inactive) and 83.6% (inactive) | 93.9% (inactive) and 92% (inactive) | 105% (inactive) and 72.9% (inactive) | 103% (inactive) and 112% (inactive) | 117% (inactive) and 97.6% (inactive) | 114% (inactive) and 99% (inactive) | 112% (inactive) | 105% (inactive) and 97.2% (inactive) | 119% (inactive) and 96.3% (inactive) | 114% (inactive) and 95.8% (inactive) | – | – |
| CN(C)c1ccc(N=Nc2cccc3ccccc23)cc1 | 100% (inactive) | 71.7% (inactive) | 92.9% (inactive) | 57.5% (inactive) | 80.9% (inactive) | 91.3% (inactive) | 90.2% (inactive) | 85.3% (inactive) | 81.6% (inactive) | 84.3% (inactive) | 72.5% (inactive) | – | 107% (inactive) | – | – | 67.2% (inactive) | 84.3% (inactive) | 102% (inactive) | 111% (inactive) | 95% (inactive) |
| O=C1c2ccccc2C(=O)c2sc(Nc3cccc(Cl)c3)nc21 | -16% (active) | 7.78% (active) | -71.3% (active) | -5.49% (active) | 147% (inactive) | -52.8% (active) | 70.4% (inactive) | 79.3% (inactive) | 8.52% (active) | -19.6% (active) | 2.31% (active) | 1.49% (active) | – | – | – | 0.883% (active) | -34.3% (active) | -16.9% (active) | 2.67% (active) | -8.09% (active) |
| Cc1ccc(N=C=C(c2ccccc2)c2ccccc2)cc1 | 97.5% (inactive) | 90.6% (inactive) | 79.2% (inactive) | 80.3% (inactive) | 112% (inactive) | 102% (inactive) | 81.6% (inactive) | 126% (inactive) | 1.63% (active) | -1.03% (active) | 16.6% (inactive) | 70% (inactive) | 113% (inactive) | 103% (inactive) | 112% (inactive) | 57.2% (inactive) | – | 81.2% (inactive) | – | – |
| CN(C)CCOc1ccc2c(c1)C(=O)/C(=C\c1ncc([N+](=O)[O-])n1C)C2 | -72.5% (active) | -18.9% (active) | 0.0262% (active) | -36.7% (active) | -9.94% (active) | -31.9% (active) | -19.2% (active) | -88% (active) | -61.1% (active) | -32.1% (active) | 9.88% (active) | 1.01% (active) | -21.1% (active) | -49.1% (active) | -42.6% (active) | -47.7% (active) | -59% (active) | -1.71% (active) | – | 21.1% (inactive) |
| O=C(/C=C\c1ccccc1)N1c2ccccc2CC1c1c[nH]c2ccccc12 (centres undefined) | 61.3% (inactive) | 66% (inactive) | 74.3% (inactive) | 40.1% (inactive) | 77.8% (inactive) | 79.4% (inactive) | 62.8% (inactive) | 54.2% (inactive) | 68.6% (inactive) | 44.3% (inactive) | 55.9% (inactive) | 81% (inactive) | 76.8% (inactive) | 62% (inactive) | 60.5% (inactive) | 47.3% (inactive) | 75% (inactive) | 73.6% (inactive) | – | – |
| N[C@H](C(=O)O)[C@@H]1CC(Cl)=NO1 | 46.3% [20 µM] (inactive) | – | 19.6% [20 µM] (inactive) | 34.8% [20 µM] (inactive) | 24.7% [20 µM] (inactive) | 21.5% [20 µM] (inactive) | 18.3% [20 µM] (inactive) | 13.6% [20 µM] (inactive) | 19% [20 µM] (inactive) | 23.5% [20 µM] (inactive) | 28.9% [20 µM] (inactive) | 30.3% [20 µM] (inactive) | 28.4% [20 µM] (inactive) | 48.1% [20 µM] (inactive) | 34.1% [20 µM] (inactive) | 10.8% [20 µM] (inactive) | 32.4% [20 µM] (inactive) | 28.4% [20 µM] (inactive) | 21.2% [20 µM] (inactive) | 27.2% [20 µM] (inactive) |
